The full ranking holds about 4,100 sequences; the median of “arbitrary fluorescence units” is about 780, and the highest 2% start at about 22,000. This is one part of a sample in which the highest values are shown more often than they occur.

The target of this assay is T1, ETS1 (UniProt P14921).
T1 sequence: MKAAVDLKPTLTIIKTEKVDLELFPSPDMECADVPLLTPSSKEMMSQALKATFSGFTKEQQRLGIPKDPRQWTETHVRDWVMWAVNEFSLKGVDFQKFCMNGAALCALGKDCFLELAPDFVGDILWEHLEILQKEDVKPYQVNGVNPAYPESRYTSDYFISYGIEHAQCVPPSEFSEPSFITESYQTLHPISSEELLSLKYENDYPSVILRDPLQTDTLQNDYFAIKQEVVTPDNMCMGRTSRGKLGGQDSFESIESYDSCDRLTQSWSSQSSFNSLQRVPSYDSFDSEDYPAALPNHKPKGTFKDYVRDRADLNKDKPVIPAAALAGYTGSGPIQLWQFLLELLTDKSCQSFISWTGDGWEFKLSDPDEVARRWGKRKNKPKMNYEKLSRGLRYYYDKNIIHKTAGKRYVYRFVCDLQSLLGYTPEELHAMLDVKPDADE
Kind of assay: ETS1 binding intensity (PBM fluorescence), ETS1 alone (arbitrary fluorescence units); higher = stronger binding. To be noted: ETS1 concentration 1 nM; RUNX1 concentration 0 nM. As for the experimental part:
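gcPBM on 36-bp genomic-derived probes (partner site mutated) containing one ETS1 site and no RUNX1 site. Recombinant human ETS1 (1 nM) was incubated alone or with RUNX1 (25 nM) and detected by anti-ETS1 antibody fluorescence. Values are medians over 4 replicate spots (not normalised). The probes sit in constant array flanks that are not printed.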
For the sequence CCAGAGGGCGGAAGTGGGAGCTGCGACGGCGCTCCC, the ETS1 binding intensity came to 7030. In turn, GCACTTCCGGAGCCGGGCGTCTACAGGCCGAGGCCA had an ETS1 binding intensity of 28500. To ACCTTCGCCGCTGTCCCCAGCCTCTTCCTGTCCCGG belongs 1130; to TTGCTCCCGGAAGCCCCGCCCGTCCGTGGCTCCTGA, 1350; to GCACCACCGGAAGTAGGGCTCAACCTCCGCTCATTT, 24400. For the sequence CTGCACTTCCGGTCAGGCGGTCGGGCTGAGGGGCCC, the ETS1 binding intensity amounted to 36600. AAATCAAAACCCCAATCAGATACCACTTCCTGCCCA registered an ETS1 binding intensity of 2350. As for GGGCCCACATCCGGCGCGCGCAACAGCAGCCTACTG, the ETS1 binding intensity came to 25800. CAGATTTCCGGCTTCTGAGGAGCTGCCCTACCCCAG: the ETS1 binding intensity came to 38200. With TTGCGCCGGACGCCACTTTCGGTCCCCGTGGACACG, the ETS1 binding intensity came to 602. As for CACTTCCTCCTCGGGGGCCTCAGAAAATCACAGGGC, the figure is 13200. In turn, CGGGACTTCCTGTCTTCCCTGTCGCGGAGCTCTGAA registered an ETS1 binding intensity of 27000. Regarding CTAGCCACCTCGGCCCCACCCTCTTCCGGCCTCAGC, the ETS1 binding intensity was found to be 1820. Consider GGTCCAGGAAGACGTCAAGGGCTTGGATTTGTAAAC, for which the ETS1 binding intensity was determined as 437. For the sequence AGCACCCCATTCTACACCTCCAGCTCATCCTGCGTC, the ETS1 binding intensity turned out to be 389.

In turn, CCCCTCACTTCCCTCAACCCTTCCCATAAACTGGGA had an ETS1 binding intensity of 1620. GGACCGGAAGTTAAGGCGTTCGCGGCGTGTGATAAG displayed an ETS1 binding intensity of 22900. Turning to CGATTCCGGATTGGTCCAATTCCAGCGCCGAAGCCC, the ETS1 binding intensity worked out at 673. As for CTTTCTGTCGAGGTCAGGTTTCCTCTCCTTTATGAA, the figure is 437; as for TCGCTTCCGGTGTCGGTTACAGACTGGGGTTGCCAT, 30000; as for CCCTCCGGCCCTCAGCCCTGCCCAAACGGAAGTGCT, 787. Sequence GTCCAACAGCAGCCAGGCAAGCACATCCTGCCCCAC had an ETS1 binding intensity of 1980. Sequence GTCACTGTCGTATTTACTTTAGCTTCCTGTTCATCC came in with an ETS1 binding intensity of 1880.

GCCACCTTACGACAGCTGTACAGAGCTTCCTTTAGC gave an ETS1 binding intensity of 390.

CAAGAGCCGGAAGTCCCTTGTGCCGTAGTCCTTCCC: the ETS1 binding intensity worked out at 9220. As for GACGGCCGCTTTTGGCGCGGGACTTCCTGCCTGGCC, the figure is 3070; as for ACAAAAAAATCACACACCCAACGGAAACCATAGAGA, 669; as for GGACCGGAAGTAGGTTTCTACCCGAGCGCATTTTAC, 27600.

For CTGTCTGCTTCCCGTGGCCAGCCCTGATCGCGGCCC, the ETS1 binding intensity came out at 953.

CTCCCCCAGCACATCCTCTGCCACTGCTGCCTTTCC: the ETS1 binding intensity was found to be 1720. Take AAACTACTTCCCCATATCATCTGTAGCTTGCACAAC: the ETS1 binding intensity came to 1180. Turning to TGCTGCACCCCAGCCCCTTTCTCTTCCGGTTCTAGG, the ETS1 binding intensity amounted to 1850. As for GCAGGACTTCCTGTGTTGTGCTAACCCCAAATTACA, the figure is 22100; as for CGCCCCGGCAGCCGCCCACGTCCGGGGGCCAGGCCT, 802; as for GGGGCGATTACAGAACGGGTAACTCAGGATGATTCA, 541. Sequence TTCTATCCTGCCTTGCATGTCTTTAATCACACTGAG gave an ETS1 binding intensity of 1540.

In turn, TGCTCCACTCGGAAGTGGTGCCGAAGCTCTTCGATG registered an ETS1 binding intensity of 905. Sequence GGGGCAGGAAGTGGAGGTTTGAAGTGCTTTAGAGTA came in with an ETS1 binding intensity of 7390. GAGCTGCAAGTCACAAAGACCGGAAGTGCGCGTACG gave an ETS1 binding intensity of 26000. As for CGTTTCCTGTGGCTGCAGCTCTCCCCACGCACACAC, the ETS1 binding intensity was 23800. GCACGTGTTTCCTGGGGCTGCACCCCAGCACCACAC: the ETS1 binding intensity was 2380. GCGGAGCTTGTAGGCCAGGAGGACTTCCGGGTGGGT: the ETS1 binding intensity was found to be 2220. CTGGGGTCGGGGCGAGGGAGCTGCCGGGGAAGTGAG had an ETS1 binding intensity of 513. Regarding GTCCTCTTCCTGTCCCCCAGGTGGGCATGTGATTTG, the ETS1 binding intensity turned out to be 6800. For CTTTTTGATTTCCTCAAGCATCCCAGAAATACACAG, the ETS1 binding intensity turned out to be 2020.

As for TACCGGCGTTAATATAGTAAGGGCGGAAGTTCTCCT, the ETS1 binding intensity was found to be 1190. In the case of AAGCTTCCTGGCCCTTTAAAAATGGAGGTTCCGCAC, the ETS1 binding intensity turned out to be 4840. Sequence CGCCGAACTTCCGGCAGTAAATTCCGTGGATTCCCG returned an ETS1 binding intensity of 27100. In the case of TGCGCTCGATTGTGAGCGGGGGCGGAAAGAGGCGCC, the ETS1 binding intensity was 471.

Sequence CCATTGGCGGGCGGCTTGAATGACGGAAGTGACGGC returned an ETS1 binding intensity of 872.

CCGGGACCTCGGCTTGGGCTCACGGCCACTTCCGAC: the ETS1 binding intensity stood at 393. To CCAACGAGCACTTCCGCTTCCCGAAGCTCCAGCGGC belongs 27700. To TATCAGCTTCCGACGTGCCCCTCGGTATCTGGACTA belongs 1600; to CTCCGCTGTCCCCTGCAGGCACCGAGGGCGGAACCA, 347; to CGGAGCCCAACGACCGGCACTTCCGGGGGGCGGGTG, 5010.

As for GGTCACGTGTCCACGGGGACCGGAAGTGGCGCCCGG, the ETS1 binding intensity was 14400. CCGACCCCAGCTTCCCGGGGTTGAGGCCCTGCCTCC registered an ETS1 binding intensity of 462. Regarding TTTCTGACTTCCTGTGTGCTTCAGAAACCCCAATGA, the ETS1 binding intensity was determined as 25100. For the sequence TTGGTGACCTCTTCCTGTCCGCTGGGGTGTTGTTAC, the ETS1 binding intensity stood at 3680. For GGTCACTTCGGCCCAGAGGCCCGCTCTTCCGCTGAG, the ETS1 binding intensity is 564. Regarding CTGCCCATCGCTGTTAACTTTTCCGCCTCCTTAAAG, the ETS1 binding intensity is 492. Turning to CATCTGTTGTCTCCTTGAAGTCACATCCCACAGGAG, the ETS1 binding intensity turned out to be 438. As for GTGACGTGGCTGTAGGTCTCATTTCCTGCACGGCCT, the figure is 2060.

(Values after the supplement of paper PMC10681739.)
